ChEMBL document CHEMBL3433997, “St. Jude Leishmania screening dataset” (2016)

What follows are compounds tested against Solute carrier family 2, facilitated glucose transporter member 1 (Homo sapiens) (UniProt P11166) (assay: ST_JUDE_LEISH: Cytotoxicity at 2uM final concentration against transgenic Leishmania Mexicana promastigotes LmGLUT1 that are glucose transport deficient and complemented with the human glucose transporter GLUT1. Activity is measured by DNA content using SYBR green in vitro).
Format: functional

Sequence of Solute carrier family 2, facilitated glucose transporter member 1 (Homo sapiens) (P11166 whole entry): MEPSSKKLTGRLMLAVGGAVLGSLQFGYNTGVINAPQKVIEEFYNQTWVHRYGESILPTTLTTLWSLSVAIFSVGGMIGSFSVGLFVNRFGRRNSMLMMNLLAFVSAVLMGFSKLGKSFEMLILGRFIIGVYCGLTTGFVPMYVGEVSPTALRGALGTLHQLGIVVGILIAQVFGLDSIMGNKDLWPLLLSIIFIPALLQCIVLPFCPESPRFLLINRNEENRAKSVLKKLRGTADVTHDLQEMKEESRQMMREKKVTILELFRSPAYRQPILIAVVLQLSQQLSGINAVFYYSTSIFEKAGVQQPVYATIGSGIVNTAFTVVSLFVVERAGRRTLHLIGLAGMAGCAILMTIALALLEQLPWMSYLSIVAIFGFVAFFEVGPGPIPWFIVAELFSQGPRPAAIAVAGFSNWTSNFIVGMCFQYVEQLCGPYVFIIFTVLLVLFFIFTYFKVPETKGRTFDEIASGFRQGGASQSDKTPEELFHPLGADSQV

| Structure (SMILES) | inhibition |
| --- | --- |
| O=C(Nc1ccc(Cl)cc1)Nc1cccc(-c2cccc(-c3nc4ccccc4[nH]3)c2)c1 | 1.17% |
| COc1cc(Cc2cnc(N)nc2N)c2c(c1OC)OC(C)C=C2 (stereo not given) | 1.59% |
| Fc1ccc2[nH]c(-c3ccc(-c4ccc(CN5CCN(CCN6CCOCC6)CC5)cc4)s3)nc2c1 | 6.46% |
| Cc1cc(-c2c[nH]c3ncc(-c4cccc5ncccc45)cc23)ccc1C(=O)O | 0.89% |
| Cc1ccc(NC(=O)c2ccc3ncccc3c2)cc1OC1CCN(C(C)C)C1 (stereo not given) | 8.85% |
| Cc1cc(NCCC(=O)Nc2ccccc2)nc(NCCc2cccs2)n1 | 4.03% |
| O=C(Nc1ccc(Cn2ncc(N3CCCNCC3)c(Cl)c2=O)cc1)Nc1cccc(C(F)(F)F)c1 | 0.62% |
| Clc1ccc(CNc2nc(NCCc3c[nH]cn3)nc(N3CCCC4CCCCC43)n2)cc1 (stereo not given) | 3.99% |
| CC(=O)Nc1nc(N)c2c(ccc3c2ccn3CC(C)C)n1 | -2.54% |
| Oc1ccc(Nc2nc(NCC3CCCO3)c3ccccc3n2)cc1 (stereo not given) | 7.56% |
| O=[N+]([O-])c1ccccc1C=NN=c1cc[nH]c2ccccc12 | -2.55% |
| COc1cccc(-c2cc(-c3ccc(NC(=O)c4ccccc4)cc3)c3c(N)ncnc3n2)c1 | -0.77% |
| CN1CCC(Oc2cc(NC(=O)Nc3ccc(-c4ccncc4)c(C(F)(F)F)c3)ccc2Cl)CC1 | 12.6% |
| CS(=O)(=O)c1ccccc1CNC(=O)c1ccc(-c2ccc(-c3nc4cc(C(F)(F)F)ccc4[nH]3)s2)cc1 | 7.56% |
| O=C(C=Cc1ccc(Cl)c(Cl)c1)NC1CCN(CCc2ccccc2)CC1 | 0.9% |
| COc1ccc2ncc(F)c(CCN3CCC4(CC3)COC(c3cc5c(cn3)OCCO5)=N4)c2n1 | 10.3% |
| Nc1c2ccccc2nc2ccc(Cl)cc12 | 14.6% |
| COc1ccc(C2N=C(N)N=C(N)N2c2ccc(Cl)cc2)cc1OC (stereo not given) | 2.61% |
| CS(=O)(=O)c1ccc(CCNCc2ccc(-c3ccc(CN(C(=O)c4ccco4)C4CCN(Cc5ccccc5)CC4)cc3)nc2)cc1 | 1.33% |
| Cc1ccc(NC(=O)c2c(C)noc2-c2snnc2C)cc1 | 3.24% |

| Structure (SMILES) | inhibition |
| --- | --- |
| Cc1c(CCc2cccc(F)c2F)[nH]c2ccccc2c1=O | -0.2% |
| O=C(NCc1ccc(C(F)(F)F)cc1)c1cccc(-c2nnc(-c3cccc(-c4cncnc4)c3)o2)c1 | 9.91% |
| Cc1ccc(C(=O)Nc2cccc(CN3CCCN(Cc4ccc(O)cc4)CC3)c2)cc1 | 1.89% |
| COCC(C)n1c(C)cc(C(=O)CSc2nnc(Nc3ccccc3)s2)c1C (stereo not given) | 1.18% |
| Cc1ccccc1C1CCN(C2CCC(NC(=O)/C=C/c3cccc(C(F)(F)F)c3)CC2)CC1 (stereo not given) | 1.86% |
| CN(C)CCOc1cc(NC(=O)c2ccc(-c3ccc(Cl)cc3Cl)cc2)ccc1-c1ccccc1 | 0.11% |
| Cc1cc(I)ccc1Nc1nc2nonc2nc1Nc1ccc(I)cc1C | 9.92% |
| CCCCn1c(C(C)Oc2ccc(Cl)cc2Cl)nc2cc(S(N)(=O)=O)ccc21 (stereo not given) | -0.86% |
| CC1(C)NC(N)=NC(=N)N1OCCCNC(=O)c1ccc([N+](=O)[O-])cc1 | 4.23% |
| CCc1cc2c3c(N)nc(N)nc3ccc2n1C(CC)CC | 71.2% |
| N#Cc1ccc2[nH]cc(-c3cn4cc(SC5CCCC5)ccc4n3)c2c1 | 0.43% |
| COc1cc(Cc2cnc(N)nc2N)cc(OCc2cccc(C(=O)O)c2)c1OC | -0.05% |
| Cc1cc(C)cc(N2C(N)=NC(N)=NC2(C)C)c1 | 7.13% |
| Cc1ncsc1CCN1C(=O)CC2(C1=O)C(=O)N(Cc1ccccc1)c1ccc(Cl)cc12 (stereo not given) | 1.9% |
| CN(C)CCCn1c(C(=O)OC(c2ccccc2)c2ccccc2)cc2cc(OCc3ccccc3)ccc21 | -0.72% |
| CC(C(=O)N1CCCC1)N1CCN(S(=O)(=O)c2ccc(C(C)(C)C)cc2)CC1 (stereo not given) | -0.57% |
| CC(Cc1ccc(CN(CC(N)=O)Cc2ccc(CC(C)NCCc3cccc(Cl)c3)cc2)cc1)NCCc1cccc(Cl)c1 (stereo not given) | 3.67% |
| Cc1cc(NC(=O)c2coc3cc(F)c(N4CC(C)N(C)C(C)C4)cc23)cnc1-c1ccc(C#N)cc1 (stereo not given) | 0.22% |
| COc1ccccc1/C=C/C(=O)N(C)C1CCN(CCCCCNC(=O)/C=C/c2ccc(Cl)c(Cl)c2)CC1 | 4.19% |
| Cc1ccccc1-c1cc(=O)c2cc(NC(=O)c3cccs3)ccc2o1 | 3.19% |
